In PubChem BioAssay AID463173 (ICCB-Longwood Screening Facility, Harvard Medical School, 2010) one finds survival data, which are given here for 90 compounds.

The whole screen tested about 52,000 compounds, of which about 4,300 (8.3%) were called active. The full list was thinned out, with actives kept by preference. Unmarked numbers belong to inactive results. Cut-off read from the data, not from the text of the source: active = survival mostly below about 52% (no sharp cut-off); inactive = mostly above about 56%.

For this experiment, the system named is DeltatarO mutant. Kind of experiment: growth inhibition of S. aureus wild type versus tarO mutant, primary screen, teichoic acid synthesis inhibitors, RN4220, OD600 (AID 463173). The following applies: OD600, 18 h, stronger effect = lower value, screened at 18.75 µg/mL (by protocol).
Consider `COc1ccccc1N1CCN(C(=O)c2cn(C)c3ccc(S(=O)(=O)N(C)C4CCCCC4)cc3c2=O)CC1`, for which the survival is 83%.

With `Cc1cc(Br)ccc1NC(=O)c1ccc(NS(=O)(=O)c2c(C)noc2C)cc1`, the survival was 59%.

Regarding `COc1cccc(CNC(=O)c2ccc(-c3nc(CS(=O)c4ccccc4)c(C)o3)cc2)c1` (stereo not given), the survival is 92%.

Turning to `CCOC(=O)c1cc(OC(=O)c2ccc(C)cc2)n(-c2ccccc2)n1`, the survival was 137%.

With `Cc1ccc(C(=O)Nc2c(C(=O)NC(C)(C)C)oc3ccccc23)cc1`, the survival is 32% (active).

On to `CC(C)c1ccc(NC(=O)CSC2=Nc3ccccc3C3=NC(CC(=O)NCCc4ccccc4)C(=O)N23)cc1` (stereo not given), for which the survival is 72%.

On to `CCCCn1cc(S(=O)(=O)c2ccc(C)c(C)c2)c(=O)c2cc(F)c(N3CCN(C)CC3)cc21`, for which the survival is 101%.

In the case of `COc1ccccc1Cn1cc(C(=O)c2ccccc2)c(=O)c2cc(OC)c(OC)cc21`, the survival is 23% (active).

As for `COc1ccc(NC(=O)Cn2c(SCc3ccc(C)cc3)nc3cccnc32)c(OC)c1`, the survival was 82%.

As to `COCCCNC(=O)C1CCN(C(=O)c2cc3sccc3n2Cc2ccc(Cl)cc2)CC1`, the survival is 59%.

As to `CCC1SC(C)C/C(=N\O)C1C` (stereo not given), the survival is 105%.

Consider `CNC(=O)COc1ccc(NC(=O)CCn2nc(-c3ccc(C)cc3)c3ccccc3c2=O)cc1`, for which the survival was 73%.

As to `O=C(Nc1ccc2oc(-c3cccnc3)nc2c1)c1ccc(-c2cccc(Cl)c2)o1`, the survival was 50%.

`CC(C)Oc1ccc(CNC(=O)Cc2ccc(NC(=O)N3CCSc4ncccc43)cc2)cc1`: the survival was 102%.

For the compound `Cc1ccccc1CSc1cn(CC(=O)N2CCCC2)c2ccccc12`, the survival is 58%.

For `O=C(NCCCN=C1NS(=O)(=O)c2ccccc21)c1ccncc1`, the survival is 85%.

On to `COc1ccc2nc(SCC(=O)O)[nH]c2c1`, for which the survival was 104%.

As for `COc1ccc(CNC(=O)C(CCSC)NS(=O)(=O)c2ccc3c(c2)oc(=O)n3C)cc1` (stereo not given), the survival is 69%.

`Cc1ccc2c(c1)cc1c(=O)n(CC(=O)N(C)c3ccccc3)nc(C)n12`: the survival is 129%.

With `Cn1c(C(=O)NCc2ccccc2F)cc2oc3ccccc3c21`, the survival was 55%.

Turning to `Cc1ccc(S(=O)(=O)c2cnc(SCC(=O)Nc3cc(C)cc(C)c3)nc2N)cc1`, the survival was 102%.

For `COc1cc(CNC(=O)c2sc3ncccc3c2-n2cccc2)cc(OC)c1OC`, the survival is 118%.

As for `Clc1ccccc1CN1CCN(Cc2ccco2)CC1`, the survival was 86%.

For `Cn1c(=O)n(C)c2cc(N3CCOCC3)c(NS(=O)(=O)c3ccc(C(C)(C)C)cc3)cc21`, the survival is 81%.

For `OP(Oc1ccccc1)(Oc1ccccc1)=P(O)(Oc1ccccc1)Oc1ccccc1`, the survival is 97%.

For the compound `Cc1ccc(CS(=O)(=O)c2ncc(Cl)c(C(=O)Nc3nnc(C(C)C)s3)n2)cc1`, the survival was 54%.

Consider `CCc1c(-c2ccccc2)nc2ccccc2c1C(=O)NCCc1ccccc1`, for which the survival is 70%.

`C/C(=N\NC(=O)c1cc2ccccc2cc1O)c1ccc(N)cc1`: the survival was 70%.

In the case of `CCS(=O)(=O)N1CCc2cc(C(=O)Nc3cccc(Cl)c3C)ccc21`, the survival is 86%.

`CC(C)OC(=O)c1cccc(NC(=O)Cn2nnc3sc4c(c3c2=O)CCCC4)c1`: the survival was 75%.

`CCOC(=O)c1cc2c(=O)n3ccccc3nc2n(CC2CCCO2)c1=NC(=O)c1cccc(C)c1` (stereo not given): the survival is 29% (active).

Regarding `Cc1cc(C)nc(N2CCCC(C)C2)n1` (stereo not given), the survival is 87%.

With `Cc1ccc(S(=O)(=O)c2nnn3c2nc(NC2CCCCC2)c2sccc23)cc1C`, the survival is 35% (active).

For the compound `Cc1nnc(NC(=O)CSc2nccn2-c2ccc(Cl)cc2)s1`, the survival was 104%.

For `O=C(Nc1cccs1)Nc1ccc(F)cc1F`, the survival is 83%.

On to `Cc1ccc(OCC(=O)Nc2nnc(S(=O)(=O)N3c4ccccc4CC3C)s2)cc1` (stereo not given), for which the survival is 34% (active).

As for `CCC(CC)C(=O)N1CCc2cc(OC)c(OC)cc2C1COc1ccc2c(C)cc(=O)oc2c1` (stereo not given), the survival is 83%.

With `CCOc1ccccc1CC1C(=O)Nc2ccc(Br)cc21` (stereo not given), the survival was 59%.

On to `COc1cccc(NC(=O)CCNS(=O)(=O)c2ccc3c(c2)oc(=O)n3C)c1`, for which the survival was 90%.

As for `Cc1ccc(-c2nc3cccnc3s2)cc1NC(=O)Cc1ccccc1`, the survival was 99%.

With `Cc1ccc2nc(N(Cc3cccnc3)C(=O)CCS(=O)(=O)c3ccccc3)sc2c1`, the survival was 67%.

On to `COc1ccccc1Nc1cc(C(=O)NCc2cccs2)c2ccccc2n1`, for which the survival was 73%.

`CCOc1ccc(OCC)c(NS(=O)(=O)c2ccc3c(c2)CCCN3C(C)=O)c1`: the survival is 73%.

Turning to `O=C(Cn1cnc2ccccc2c1=O)NCCC(=O)Nc1ccc(F)cc1`, the survival was 85%.

As for `Cc1ccc(OCCn2c(-c3ccc(Cl)cc3)nc3ccccc3c2=O)c(C)c1`, the survival was 63%.

As for `O=C1CCCC/C1=N\Nc1ccc(N2CCCCC2)cc1`, the survival is 90%.

In the case of `CCN(CC)c1nn2c(=O)c(C(=O)NCc3ccc(OC)cc3OC)cnc2s1`, the survival was 75%.

With `Cc1c(C(=O)Nc2ccccc2F)sc2ncnc(N(C)C3CCCCC3)c12`, the survival is 37% (active).

Consider `O=C1CCCCCN1Sc1ccccc1`, for which the survival was 48% (active).

Take `Cc1c(C(=O)Nc2ccc(F)cc2)oc2ccc(S(=O)(=O)N3CCCCCC3)cc12`: the survival is 99%.

For the compound `CCOc1ccc(CN2CCN(C(=O)c3ccco3)CC2)cc1`, the survival is 77%.

For the compound `CC1CCCCN1C(=O)CSc1nnc(-c2ccccc2Cl)o1` (stereo not given), the survival was 74%.

Regarding `CCOc1ccc(-n2c(SCC(=O)NC3CCCCC3)nc3c([nH]c4ccccc43)c2=O)cc1`, the survival is 92%.

With `Cc1nn(C(=O)c2ccccc2)c2c1C(=O)CC(C)(C)C2`, the survival is 74%.

As for `COC(=O)c1ccccc1NC(=O)Cn1c(CCC(=O)O)ccc1-c1ccc(C)cc1`, the survival is 45% (active).

As to `Oc1cccc(N=Cc2sc(=S)n(C3CCCCC3)c2O)c1`, the survival is 84%.

Take `Cc1ccc(NS(=O)(=O)c2ccc(NC(=O)N3CCCC3)cc2)cc1C`: the survival is 75%.

Take `O=C(Nc1cccc(C(F)(F)F)c1)c1cc2nc(-c3ccccc3)cc(C(F)(F)F)n2n1`: the survival was 60%.

As to `Cc1ccc(C2c3c(-c4ccccc4O)n[nH]c3C(=O)N2CCc2ccccc2)cc1` (stereo not given), the survival is 32% (active).

As to `CCCNc1nc(Cl)nc(Cl)n1`, the survival was 62% (active).

On to `Cc1ccccc1-c1noc(-c2cc3ccccc3oc2=O)n1`, for which the survival is 85%.

Turning to `CC(=O)c1cc(-c2ccc(F)cc2)n(CC(=O)NC2CCC(C)CC2)c1C` (stereo not given), the survival was 67%.

Consider `O=C(NCCC1=CCCCC1)c1ccc2c(c1)N(Cc1cccc(Cl)c1)C(=O)c1ccccc1S2=O` (stereo not given), for which the survival is 37% (active).

With `Cc1cccc(-c2nc(CN3CCCC(C(=O)N4CCN(c5cc(Cl)ccc5C)CC4)C3)c(C)o2)c1` (stereo not given), the survival is 68%.

As for `CCCCCn1c(CCCNC(=O)c2ccc(Cl)cc2)nc2ccccc21`, the survival is 85%.

In the case of `Cc1cccc(N(CC(=O)NCc2ccccc2)S(C)(=O)=O)c1C`, the survival was 70%.

In the case of `CCOC(=O)c1c(C)[nH]c(C)c1S(=O)(=O)N(C)CC(=O)Nc1cccc(Cl)c1C`, the survival is 73%.

Regarding `COc1ccc(OC)c(NS(=O)(=O)c2ccc(-n3cccn3)cc2)c1`, the survival was 95%.

For the compound `Cc1ccc(NC(c2cccc(Cl)c2)c2nnc(-c3ccccc3)o2)cc1F` (stereo not given), the survival is 99%.

Consider `Cc1cccc2sc(N(CCN(C)C)C(=O)c3ccc4c(c3)OCCO4)nc12`, for which the survival was 119%.

Consider `CCS(=O)(=O)c1ncc(N(Cc2ccco2)Cc2ccccc2F)c(C(=O)Nc2cccc(Cl)c2)n1`, for which the survival was 60%.

For `Cc1nc(-c2cccc(S(=O)(=O)N3CCC(C(=O)NCc4ccccc4)CC3)c2)no1`, the survival was 109%.

For `CC(=O)c1ccc(NC(=O)COc2ccccc2-c2nc(C(C)C)no2)cc1`, the survival was 55% (active).

With `COc1ccc(NC(=O)Cc2ccc(NC(=O)N3CCCCc4ccccc43)cc2)c(OC)c1`, the survival was 47% (active).

For the compound `Cc1ccccc1N1CCN(S(=O)(=O)c2ccccc2)CC1`, the survival is 28% (active).

For `CCOc1ccc(NC(=O)c2cnn3c2NC(c2cccc(OC)c2)=CC3c2ccccc2)cc1` (stereo not given), the survival was 49%.

Turning to `OCCN(CCO)c1ncnc2c1cnn2-c1ccc(F)cc1`, the survival was 6% (active).

On to `CC(C)C(=O)Nc1nnc(S(=O)(=O)N2c3ccccc3CC2C)s1` (stereo not given), for which the survival was 87%.

Regarding `Cc1ccc(C(c2ccccc2)c2c(C)[nH]c3ccccc23)s1` (stereo not given), the survival was 26% (active).

In the case of `Cc1ccc(S(=O)(=O)NCCc2nnc3ccc(SCc4ccc(F)cc4)nn23)cc1`, the survival was 112%.

With `Cc1cc(OCC(O)CN2CCN(c3cccc(Cl)c3)CC2)ccc1Cl` (stereo not given), the survival is -1% (active).

With `O=C(CCSCCc1ccccn1)Nc1cc(F)ccc1F`, the survival is 79%.

In the case of `O=S(=O)(NC1CCCCC1)c1cc(Cl)ccc1Cl`, the survival is 96%.

Consider `CCOc1ccc(C(=O)Nc2ccc(NC(=O)c3ccccc3)cc2)cc1Br`, for which the survival is 85%.

With `Cc1ccc(Nc2nc(N)nc(CSc3nc4ccccc4s3)n2)cc1`, the survival was 25% (active).

`O=C(CSc1nnc(-c2ccco2)o1)NC(c1ccccc1)c1ccccc1`: the survival was 61% (active).

For `CCN(C(=O)CSc1nc(-c2ccccc2)no1)c1cccc(C)c1`, the survival was -3% (active).

With `COc1ccccc1CNc1ncnc2c1c(-c1ccccc1)cn2-c1ccc(Br)cc1`, the survival was 80%.

With `COc1ccccc1N1CCN(S(=O)(=O)CCNC(=O)COc2ccccc2F)CC1`, the survival is 83%.

Consider `CCC(=O)N1CCc2cc(Br)cc(S(=O)(=O)N3CCC(C(=O)NC(C)(C)C)CC3)c21`, for which the survival is 84%.
